From PubChem
M1 ag parental – M1 agonist counterscreen hit in parental CHO-K1 cells. Fluo-8 calcium fluorescence; scaled to maximal ATP response, vehicle zero. actives 0.48% (n = 360,000). activation, % at 3 µM; in the data active = activation above about 15%;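 note: untransfected CHO-K1 host cells lacking M1 receptor as counterscreen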
M1 PAM – human CHRM1 positive allosteric modulation; CHO-K1 hM1, Fluo-8 calcium fluorescence, ACh EC20; 0% = ACh EC20, 100% = maximal ACh; activation, % at 3 µM; actives 0.088% (n = 360,000); in the data active = activation above about 19%, passing the limit was not always enough
Target sequence (P11229 whole entry, looked up): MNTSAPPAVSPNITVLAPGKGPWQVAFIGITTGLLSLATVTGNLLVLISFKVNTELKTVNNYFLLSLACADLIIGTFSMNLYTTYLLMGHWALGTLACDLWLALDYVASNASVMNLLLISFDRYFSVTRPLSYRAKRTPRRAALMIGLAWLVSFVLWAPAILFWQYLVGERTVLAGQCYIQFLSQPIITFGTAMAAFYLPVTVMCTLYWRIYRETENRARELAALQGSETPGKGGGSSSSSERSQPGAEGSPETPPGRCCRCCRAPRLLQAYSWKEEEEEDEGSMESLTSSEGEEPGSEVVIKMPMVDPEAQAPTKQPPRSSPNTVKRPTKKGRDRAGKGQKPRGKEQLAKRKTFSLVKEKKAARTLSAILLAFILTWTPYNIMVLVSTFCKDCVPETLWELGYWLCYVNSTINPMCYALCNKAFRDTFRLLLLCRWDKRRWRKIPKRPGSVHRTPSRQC
M1 antag – human CHRM1 antagonism; actives 1.3% (n = 360,000); P11229; inhibition, % at 3 µM; CHO-K1 hM1, Fluo-8 calcium fluorescence, ACh EC80 antagonist;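 active = percent inhibition above its own plate's cutoff, namely the mean of that plate's compound wells plus 3 SD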;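 note: peak over basal fluorescence ratio during 140 s after agonist addition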
CHO-K1 Ca PAM – counter-screen for M1 PAMs: effect in parental CHO-K1 cells; ATP EC20, Fluo-8 calcium fluorescence; 0% at ATP EC20, 100% at ATP max; activation, % at 3 µM; actives 0.02% (n = 360,000); AID 602247;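 active = activation above the run cutoff, the mean activation of all test compounds plus 3 SD, cut at about 40% in these data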;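 note: peak over basal fluorescence ratio in a 140 s read after ATP addition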
M1 ag – agonists of human M1 muscarinic receptor | activation, % at 3 µM | P11229 | CHO-K1 hM1, Fluo-8 calcium fluorescence, agonist mode; 0% DMSO, 100% acetylcholine EC100 | actives 0.33% (n = 360,000);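 active = activation above the run's mean compound activation plus 3 SD, cut at about 16% in these data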;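 note: peak over basal fluorescence ratio within a 140 s kinetic read after compound addition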
CHO-K1 Ca antag – counter-screen for M1 antagonists: effect in parental CHO-K1 cells; ATP-induced calcium, Fluo-8 fluorescence; inhibition, % at 3 µM; actives 0.6% (n = 360,000); AID 602250;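 active = inhibition above a per-plate cutoff, the plate's mean sample inhibition plus 3 SD, cut at about 24% in these data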
Of the large screens only hits and unclear results are named; the others gave an inactive call. A selection: hits, their analogues and other compounds. The true share with any hit is near 2.3%.

CCn1c(SCC(=O)Nc2cccc(C)c2)nc2nc3c(cc2c1=O)COC(C)(C)C3	M1 ag parental 16
C=CCOc1ccc(/C=C/C(=O)OCC(=O)NCc2ccco2)cc1	none
Cc1ccc(S(=O)(=O)N2CCN(S(=O)(=O)c3ccccc3Br)C2=O)cc1	none
COc1ccc(CNC(=O)CN2CCN(C(c3ccccc3)c3ccccc3)CC2)cc1	M1 antag 34
Cc1ccc(N2CCC3CC2c2cc(-c4ccc(C(F)(F)F)cc4)ccc23)cc1 (centres undefined)	none
Cc1ccc([N+](=O)[O-])c(OCCN2CCCCCC2)c1	M1 ag parental 16
CCOCCc1nnc(NC(=O)C2CC(=O)N(c3ccc(OCC)cc3)C2)s1 (centres undefined)	none
CC(=O)[C@@]1(O)[C@H](C)CC2C3CC=C4CC(OP(=O)(O)O)CC[C@]4(C)C3CC[C@@]21C (some centres undefined)	none
CN(C)/C=N/c1cnc(C(=O)c2ccc(Cl)cc2)n1C	M1 PAM 26
NC(=O)c1ccsc1NC(=O)CN1CCN(S(=O)(=O)c2ccccc2C(F)(F)F)CC1	M1 ag parental 16
COCCNC(=O)c1ccc(CN2CCC(Cc3ccccc3)CC2)cc1	M1 antag 42.7
C=CC[C@@H](CC(=O)N[C@@H](CO)Cc1ccccc1)C(=O)NC[C@H](OC(=O)[C@@H](CC=C)Cc1ccc(F)cc1)c1ccccc1	none
COc1ccccc1C(=O)NC(=S)NNC(=O)c1sc2ccccc2c1Cl	none
Cc1ccc(N2CC(C(=O)OCC(=O)Nc3cccc(Cl)c3C)CC2=O)cc1 (centres undefined)	none
O=C(NC1CCCC1)c1cc(-c2ccc(Cl)cc2)on1	M1 antag 25.9
COc1cccc(CN2CCN(C(=O)c3ccc(-c4ccccc4)cc3)CC2)c1OC	M1 ag parental 15.9
COc1ccc(CN2CCCC(C(=O)c3cccc(OC(C)C)c3)C2)cc1Cn1cccn1 (centres undefined)	M1 antag 36.5
O=C(NCC(Cl)c1ccc2ccccc2c1)c1c(F)cccc1F (centres undefined)	M1 ag parental 19.7
COc1ccc(N2CCN(c3ccc(NC(=O)NN)cc3)CC2)cc1	none
Cc1cc(N2CCN(C(c3ccccc3)c3ccccc3)CC2)n2ncnc2n1	M1 antag 29.9
Cc1nc2ccccc2c(=O)n1NC(=O)c1cccc([N+](=O)[O-])c1	none
CCOC(=O)C1(CCOc2ccccc2)CCN(Cc2ccc(OC)cc2)CC1	M1 ag parental 18
COc1ccc(C(=O)NC(=S)NNC(=O)c2ccccc2C)cc1	M1 ag parental 85.0, M1 ag 84.6, CHO-K1 Ca antag 23.9
CC1Cc2ccccc2N1C(=O)CN1CCC(C(N)=O)CC1 (centres undefined)	none
O=C1NC(c2ccc(F)cc2)Oc2ccccc21 (centres undefined)	none
Cc1noc(C)c1COc1ccc(C(=O)N2CCN(S(=O)(=O)c3cccc(F)c3)CC2)cc1	none
C[C@H](CO)N1C[C@H](C)[C@@H](CN(C)S(=O)(=O)c2ccccc2)Oc2ccc(NC(=O)Cn3cnnn3)cc2C1=O	M1 antag 34
CCNC(=O)c1cc2c(c(-c3cccc(-c4cccc(C(=O)N(C)C)c4)c3)n1)[C@H](CCO)N(S(=O)C(C)(C)C)C2 (some centres undefined)	none
CCc1c(C)sc(NC(=O)c2cc(-c3ccc(O)cc3)on2)c1C#N	CHO-K1 Ca antag 32.6
CCC(=O)c1ccc(OC(=O)C2CCN(C3=NS(=O)(=O)c4ccccc43)CC2)cc1	none
CN(C)S(=O)(=O)c1cccc(-c2nn(-c3ccccc3)cc2/C=C(\C#N)c2nc3ccccc3[nH]2)c1	CHO-K1 Ca antag 24
CC(C)CN1C(=S)SC(C)(C)C1n1oc(=O)n(-c2ccc(Cl)cc2)c1=O (centres undefined)	M1 antag 51.4
OC(COC(c1ccccc1)c1ccccc1)CN1CCCCC1 (centres undefined)	none
COc1ccc(C(=O)NNC(=S)NC(=O)C(C)(C)C)cc1	M1 ag parental 85.7, M1 ag 77.5
O=C(CC1NCCc2ccccc21)Nc1ccc(Oc2ccccc2)cc1 (centres undefined)	M1 ag parental 20
N#CCSc1nc2ccc(N3CCCCC3)cc2c(=O)n1Cc1ccccc1	M1 antag 21.8
C[C@H]1CN=C(N(C)C)N1CC1CCC(C(C)(C)C)CC1 (some centres undefined)	M1 antag 51
Cc1ccccc1OCCC(=O)OCC(=O)Nc1c(C)nn(-c2ccccc2)c1C	none
Cc1csc2ncc(C(=O)NC(C)c3ccccc3)c(=O)n12 (centres undefined)	M1 ag parental 16
C=C(C)COc1ccc(-c2n[nH]c(C)c2-c2ccc(OC)c(OC)c2)c(O)c1	CHO-K1 Ca antag 55
O=C(O)CCCCn1c(SCc2cc(=O)n3cc(Cl)ccc3n2)nc2ccsc2c1=O	none
C=CC[C@@H](CC(=O)N[C@@H](CO)Cc1ccccc1)C(=O)NCCOC(=O)[C@@H](CC=C)Cc1ccc(F)cc1	CHO-K1 Ca antag 23.9
CN(C)CCOC(=O)C1(c2ccccc2)CCCC1	M1 antag 100
C[n+]1c(-c2ccccc2)cc2c(=Cc3ccccc3)c3ccccc3n21	M1 antag 45.7
CCCC[n+]1ccn(-c2nc3ccccc3nc2[N-]S(=O)(=O)c2ccc(C)cc2)c1	none
CCc1nc(CN2CCCC(C(=O)c3ccc4c5c(cccc35)CC4)C2)c(C)[nH]1 (centres undefined)	CHO-K1 Ca antag 25.2
CCc1nnc(SCC(=O)NC2CCCC2)nc1CC	CHO-K1 Ca antag 33
COc1ccc(-n2c(SCC(N)=O)nc3nc4c(cc3c2=O)COC(C)(C)C4)cc1	none
Cc1ccc(NC(=S)NCc2ccccc2)cc1[N+](=O)[O-]	none
O=C(N/N=C/c1cccc(Br)c1)C1CC(=O)N(c2ccccc2)C1 (centres undefined)	none
O=C(CCCOC(=O)c1cccnc1Cl)c1ccc(Br)cc1	none
Nc1ccc2ccc(O)cc2c1	none
Cc1ccc(S(=O)(=O)CCC(=O)OC2CC(C)OC2=O)cc1 (centres undefined)	none
CSc1ccc(CN2CCC(C)(Oc3ccc(C(C)=O)cc3)C2)cc1 (centres undefined)	none
CC(=O)c1ccc(NC(=S)N(CCCN(C)C)Cc2ccccc2)cc1	M1 antag 44
Cn1c(=O)[nH]c(NC2CCCCC2)c(N=O)c1=O	none
COc1ccccc1C(=O)NC(=O)COC(=O)c1nc(Cl)ccc1Cl	none
CCN1C(=O)c2cccc3c(N)ccc(c23)C1=O	M1 ag parental 72.3, M1 antag 47.9, M1 ag 191.9
Cc1ncc(CN2CCCC(C(=O)Nc3ccc(-c4cscn4)cc3)C2)cn1 (centres undefined)	none
CCCn1c(=O)c2[nH]c(-c3ccc(OCC(=O)Nc4ccc(C#N)cc4)cc3)nc2n(CCC)c1=O	none
